The source of these data is PubChem BioAssay (NCATS).

Molecules are shown by their SMILES. Records with an inconclusive call do not appear. Active and inactive are the calls of the source. Calls come from the whole dose curve; as a rule, active = well fitted cell-killing curve with a large enough effect; inconclusive = small, poorly fitted or top-dose-only effect, or effect the other way; inactive = no such curve, though single readings can be large or run the other way.

The nature of experiment [1]: Quantitative High-Throughput drug screen in 47 multiple myeloma cell lines against the NCATS MIPE library collection: XG6_PLB cell viability assay (AID 1919865). Note: nearly all actives have a fitted effect of over 40% in size. In a few lines:
(§1)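 Plated at 500 cells per well, myeloma lines received MIPE 4.0 compounds by pin tool. Following 48 h culture at 37 °C, CellTiter-Glo luminescence gave viability relative to DMSO and media-only controls.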

The nature of experiment [2]: Quantitative High-Throughput drug screen in 47 multiple myeloma cell lines against the NCATS MIPE library collection: VP6_DJ cell viability assay (AID 1919867). Note: nearly all actives have a fitted effect of over 40% in size. In a few lines:
as §1

The nature of experiment [3]: Quantitative High-Throughput drug screen in 47 multiple myeloma cell lines against the NCATS MIPE library collection: UTMC2_PLB cell viability assay (AID 1919868). Note: nearly all actives have a fitted effect of over 55% in size. Conditions: CellTiter-Glo ATP luminescence, 48 h; viability (% of DMSO control): at 45.8 µM (top of the series) unless noted. The gist of the method: as §1
Experiment [4] in a line: Quantitative High-Throughput drug screen in 47 multiple myeloma cell lines against the NCATS MIPE library collection: PE2_PLB cell viability assay (AID 1919869). Note: nearly all actives have a fitted effect of over 35% in size. The gist of the method: as §1
A short description of experiment [5]: Quantitative High-Throughput drug screen in 47 multiple myeloma cell lines against the NCATS MIPE library collection: PCM6_Riken cell viability assay (AID 1919870). Note: nearly all actives have a fitted effect of over 30% in size. In a few lines:
as §1

Experiment [6] can be described thus: Quantitative High-Throughput drug screen in 47 multiple myeloma cell lines against the NCATS MIPE library collection: RPMI8226_ATCC cell viability assay (AID 1919871). Note: nearly all actives have a fitted effect of over 30% in size. The gist of the method:
as §1

Experiment [7] is described as follows: Quantitative High-Throughput drug screen in 47 multiple myeloma cell lines against the NCATS MIPE library collection: OPM2_DSMZ cell viability assay (AID 1919872). Note: nearly all actives have a fitted effect of over 30% in size. The gist of the method:
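We plated 500 myeloma cells per well, pinned in MIPE 4.0 compounds, and incubated for 48 hours at 37C. ATP was then quantified with CellTiter-Glo, with DMSO and media-only wells defining 100% and 0%.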

Experiment [8] can be described thus: Quantitative High-Throughput drug screen in 47 multiple myeloma cell lines against the NCATS MIPE library collection: KMS11_JCRBsus cell viability assay (AID 1919873). Note: nearly all actives have a fitted effect of over 50% in size. The gist of the method:
as §1

A short description of experiment [9]: Quantitative High-Throughput drug screen in 47 multiple myeloma cell lines against the NCATS MIPE library collection: XG1_PLB cell viability assay (AID 1919866). Note: nearly all actives have a fitted effect of over 35% in size. The gist of the method:
as §1

A short description of experiment [10]: Quantitative High-Throughput drug screen in 47 multiple myeloma cell lines against the NCATS MIPE library collection: KMS28BM_JCRB cell viability assay (AID 1919874). Note: nearly all actives have a fitted effect of over 35% in size. In a few lines: as §1
Potency is the fitted concentration of half-maximal effect.

As to `COc1cc(Nc2ncc(F)c(Nc3ccc4c(n3)N(COP(=O)(O)O)C(=O)C(C)(C)O4)n2)cc(OC)c1OC`, the Potency in [1] was 1.48 µM (active); in experiment [2] it was 1.48 µM (active); in [3], 5.26 µM (active); in [4], 1.18 µM (active); in experiment [5], 9.35 µM (active); in experiment [6] it was 20.9 µM (active). In addition, the Potency in experiment [7] is 18.7 µM (active); in experiment [8], 2.96 µM (active).

As to `Cc1nc(Nc2n[nH]c3c2CN(C(=O)N[C@H](CN(C)C)c2ccccc2)C3(C)C)c2sccc2n1`, the Potency is 0.372 µM (active) in experiment [1]; 0.296 µM (active) in [9]; 0.833 µM (active) in experiment [4]; 1.87 µM (active) in [5]; 1.32 µM (active) in experiment [6]; 3.72 µM (active) in experiment [7]. The Potency in [8] and in experiment [10] was 0.0372 µM (active) throughout.

For `Nc1ccn([C@@H]2O[C@H](CO)[C@H](O)C2(F)F)c(=O)n1`, the Potency was 0.0743 µM (active) in experiment [1]; 0.526 µM (active) in [2]; 0.0148 µM (active) in [3]; 0.332 µM (active) in experiment [4]; 1.87 µM (active) in experiment [5]; 0.469 µM (active) in experiment [6]. Also, the results for the Potency in experiment [8] and in [10] were 0.296 µM (active) and 5.26 µM (active), respectively. In [7], the Potency entry is “inactive”.

Turning to `COc1ccc(C=Cc2cc(OC)c(OC)c(OC)c2)cc1O`, the Potency result in experiment [1], in experiment [2], in experiment [3], in [4], in experiment [5] and in experiment [7] was “inactive” in each case. Also, the Potency entry in [8] and in [10] was “inactive” each time.

Consider `Cc1cc(Nc2cc(N3CCN(C)CC3)nc(Sc3ccc(NC(=O)C4CC4)cc3)n2)n[nH]1`, for which the Potency in [1] is 13.2 µM (active); in [9], 4.18 µM (active); in [4] it was 14.8 µM (active); in experiment [5] it was 23.5 µM (active); in [6], 13.2 µM (active); in [7] it was 20.9 µM (active). In addition, in [10], the Potency was 6.62 µM (active).

In the case of `Cc1ccc2nc(NC(=O)CSc3nc4c(c(=O)n3-c3ccccc3)SCC4)sc2c1`, the Potency in experiment [1] was 14.8 µM (active); in experiment [2], 9.35 µM (active); in experiment [4] it was 9.35 µM (active); in [6], 16.6 µM (active); in experiment [7] it was 20.9 µM (active); in experiment [8], 8.33 µM (active). Also, the Potency in [10] is 9.35 µM (active). In experiment [3], the Potency result is “inactive”.

`Fc1cc(-c2cccc3ncc(-c4cnn(C5CCNCC5)c4)nc23)cc(F)c1CN1CCOCC1`: the Potency is 7.43 µM (active) in experiment [1]; 7.43 µM (active) in experiment [9]; 8.33 µM (active) in experiment [4]; 7.43 µM (active) in experiment [5]; 20.9 µM (active) in [6]; 9.35 µM (active) in [8]. For the same compound, in experiment [10], the Potency was 26.4 µM (active).

Turning to `COc1ccc2c(OCc3nnc4ccc(-c5ccccc5)nn34)ccnc2c1`, the Potency in [1] is 0.469 µM (active); in [4], 1.87 µM (active). The Potency result in experiment [9], in experiment [5], in [6], in [7], in experiment [8] and in [10] was “inactive” throughout.

As to `COc1cc2nccc(Oc3ccc(NC(=O)C4(C(=O)Nc5ccc(F)cc5)CC4)cc3)c2cc1OC`, the Potency in experiment [1] is 0.743 µM (active); in experiment [2], 3.72 µM (active); in [3], 20.9 µM (active); in experiment [5] it was 2.96 µM (active); in experiment [6], 20.9 µM (active); in experiment [7], 23.5 µM (active). Also, the Potency in experiment [8] and in [10] was 20.9 µM (active) in each case.

As to `CC[C@@]1(O)C(=O)OCc2c1cc1n(c2=O)Cc2cc3cc(O)ccc3nc2-1`, the Potency is 0.0132 µM (active) in experiment [1]; 0.418 µM (active) in experiment [2]; 0.0372 µM (active) in experiment [3]; 0.264 µM (active) in experiment [4]; 0.743 µM (active) in [5]; 8.33 µM (active) in experiment [6]. For the same compound, the Potency in [7] was 3.32 µM (active); in experiment [8], 1.18 µM (active); in [10] it was 0.209 µM (active).

For `Cn1c(CNc2ccc(C(=N)N)cc2)nc2cc(C(=O)N(CCC(=O)O)c3ccccn3)ccc21`, the Potency result in experiment [1], in experiment [9], in [5], in experiment [6], in experiment [7] and in experiment [8] was “inactive” each time. The Potency result in [10] is “inactive”.

For `Cc1cnc(Nc2ccc(F)cc2Cl)nc1-c1c[nH]c(C(=O)N[C@H](CO)c2cccc(Cl)c2)c1`, the Potency in [1] is 3.72 µM (active); in [2] it was 5.26 µM (active); in [3] it was 18.7 µM (active); in experiment [4] it was 6.62 µM (active); in [5], 18.7 µM (active); in experiment [6], 20.9 µM (active). The Potency is 18.7 µM (active) in experiment [7], 16.6 µM (active) in [8] and 20.9 µM (active) in experiment [10].

For the compound `C[C@@H](Oc1cc(-c2cnn(C3CCNCC3)c2)cnc1N)c1c(Cl)ccc(F)c1Cl`, the Potency in experiment [1] was 2.35 µM (active); in experiment [2], 4.18 µM (active); in experiment [3], 2.35 µM (active); in experiment [4], 6.62 µM (active); in [5] it was 14.8 µM (active); in experiment [6], 13.2 µM (active). The Potency in [7] is 18.7 µM (active); in [8], 2.64 µM (active); in [10] it was 8.33 µM (active).

Consider `O=C(O)c1ccc2cc(-c3ccc(O)c(C45CC6CC(CC(C6)C4)C5)c3)ccc2c1`, for which the Potency in [1] was 0.132 µM (active); in experiment [2], 13.2 µM (active); in experiment [3] it was 0.264 µM (active); in experiment [4] it was 1.48 µM (active); in [5] it was 16.6 µM (active); in experiment [6], 11.8 µM (active). The Potency in [7] was 23.5 µM (active); in [8] it was 1.48 µM (active); in [10], 1.32 µM (active).

Turning to `Cn1c2cc(S(C)=O)sc2c2cnn(Cc3cccc(N)c3)c(=O)c21` (configuration not stated), the Potency result in experiment [1], in [9], in experiment [5], in experiment [6], in experiment [7] and in [8] was “inactive” each time. Further, the Potency entry in experiment [10] was “inactive”.

For `C[C@]12CC[C@H](O)CC1=CCC1C2CC[C@]2(C)C(n3cnc4ccccc43)=CCC12` (some centres not stated), the Potency in [1] is 14.8 µM (active). Further, the Potency result in experiment [9], in experiment [4], in [5], in [8] and in experiment [10] was “inactive” in each case.
